{"source": "PubChem BioAssay (Tox21)", "note": "Results filed as inconclusive are left out. Entries that show only a call come without a potency. Activity calls are given as the source filed them. The call rests on the fitted dose curve; in most records, active means well fitted activation curve with a large enough effect in the signal ratio in the repeat runs (not every such curve was filed as active); inconclusive means weak or mixed curves; inactive means flat fitted curve, though single readings scatter; the % refers to the signal ratio.", "data": [{"test": "qHTS assay to identify small molecule agonists of the TGF-beta/Smad signaling pathway (AID 1346859)", "settings": "SBE-bla HEK293T, TGF-beta/Smad beta-lactamase reporter, 5 h; series mostly up to 76.8 µM", "text": "U.S. Tox21 Program National Center for Advancing Translational Sciences [NCATS] NIH Chemical Genomics Center [NCGC] U.S. Environmental Protection Agency [EPA] National Institutes of Environmental Health Sciences [NIEHS] National Toxicology Program [NTP] U.S. Food and Drug Administration [FDA] Tox21 Assay Overview: Transforming growth factor beta (TGF-beta) superfamily consists of a large number of structurally related dimeric proteins that act as hormones or local mediators in regulating a wide range of biological functions. This superfamily includes TGF-betas themselves, the bone morphogenetic proteins (BMPs) and the activins. These ligands induce oligomerization of serine/threonine receptor kinases and phosphorylate the cytoplasmic signaling molecules of Smad protein family. CellSensor SBE-bla HEK 293T cell line (Life Technologies, Carlsbad, CA), responsive to TGF-beta was used to screen Tox21 10K compound library for identification of agonists/antagonists of the Smad signaling pathway. This cell line contains a beta-lactamase reporter gene under control of the Smad binding element (SBE) stably integrated into HEK 293T cells.\nTox21 Assay Protocol Summary: SBE-bla HEK 293T cells were dispensed at 4,000/well in 6 uL of assay medium into black wall/clear-bottom 1536-well plates using a Multidrop Combi (ThermoFisher Scientific, Waltham, MA) dispenser. After the assay plates were incubated at 37 C and 5% CO2 for an overnight, 23 nL of compounds dissolved in DMSO, positive controls or DMSO only was transferred to the assay plate by a Pintool station (Kalypsys, San Diego, CA). The assay plates were incubated at 37 C and 5% CO2 for 5 hr. One uL of LiveBLAzer B/G FRET substrate (Life Technologies) was added using a Flying Reagent Dispenser (Aurora Discovery, San Diego, CA) and the plates were incubated at room temperature for 2 hr. Fluorescence intensity (405 nm excitation, 460 nm and 530 nm emissions) was measured using an Envision plate reader (PerkinElmer, Shelton, CT).", "values": [{"smiles": "Nc1nc2ccccc2n1Cc1ccc(F)cc1", "Potency": "inactive"}, {"smiles": "NC(=NCCCCCCN=C(N)/N=C(\\N)Nc1ccc(Cl)cc1)/N=C(\\N)Nc1ccc(Cl)cc1", "Potency": "inactive"}, {"smiles": "COc1cccc(N)c1", "Potency": "inactive"}, {"smiles": "C1CCCC1", "Potency": "inactive"}, {"smiles": "Clc1ccc(C(Cn2ccnc2)OCc2ccc(Sc3ccccc3)cc2)c(Cl)c1", "note": "(stereo not given)", "Potency": "inactive"}, {"smiles": "NNc1nc(-c2ccc([N+](=O)[O-])cc2)cs1", "Potency": "inactive"}, {"smiles": "O=Cc1cc(O)ccc1Br", "Potency": "inactive"}, {"smiles": "CC(=O)N1CCN(c2ccc(OC[C@H]3CO[C@](Cn4ccnc4)(c4ccc(Cl)cc4Cl)O3)cc2)CC1", "Potency": "inactive"}, {"smiles": "C[n+]1ccn(Cc2ccccc2)c1", "Potency": "inactive"}, {"smiles": "Oc1ccc(C2(c3ccc(O)cc3)CC3CC2C2CCCC32)cc1", "note": "(stereo not given)", "Potency": "inactive"}, {"smiles": "OCCCCCCCCCCCCBr", "Potency": "inactive"}, {"smiles": "C/C=C(\\C)C(=O)OCc1ccccc1", "Potency": "inactive"}, {"smiles": "S=c1[nH]c2ccccc2s1", "Potency": "inactive"}, {"smiles": "C=CC(=O)OCC(CO)(COCC(COC(=O)C=C)(COC(=O)C=C)COC(=O)C=C)COC(=O)C=C", "Potency": "inactive"}, {"smiles": "O=C(N/N=C/c1ccccc1O)c1ccncc1", "Potency": "inactive"}, {"smiles": "Nc1ccc2cc(S(=O)(=O)O)cc(O)c2c1N=Nc1ccccc1C(F)(F)F", "Potency": "inactive"}, {"smiles": "CC(=O)SC[C@@H](Cc1ccccc1)C(=O)NCC(=O)OCc1ccccc1", "Potency": "inactive"}, {"smiles": "C/C(=C(/OCCOc1ccc(Cl)cc1)c1ccc(Cl)cc1Cl)n1ccnc1", "Potency": "inactive"}, {"smiles": "Cc1ccc2oc(CN(Cc3ccccc3)C(=O)Nc3c(F)cc(F)cc3F)c(-c3ccc(Cl)cc3)c2c1", "Potency": "inactive"}, {"smiles": "Cc1cc(C2CCCCC2)n(O)c(=O)c1", "Potency": "inactive"}, {"smiles": "CCCCCCCC(=O)[O-].CCCCCCCC(=O)[O-].[Zn+2]", "Potency": "inactive"}, {"smiles": "Clc1ccc2nsnc2c1NC1=NCCN1", "Potency": "inactive"}, {"smiles": "CCCCCCCCCCCCCCCS(=O)(=O)Oc1ccccc1", "Potency": "inactive"}, {"smiles": "CCCCCCCCCCCC(=O)NCCCN(C)C", "Potency": "inactive"}, {"smiles": "O=c1cc(-c2ccc(O)cc2)oc2cc(O)cc(O)c12", "Potency": "inactive"}, {"smiles": "Oc1ccc2c(c1)-c1ccccc1C2", "Potency": "inactive"}, {"smiles": "CCc1cc(Cc2cc(CC)cc(C(C)(C)C)c2O)c(O)c(C(C)(C)C)c1", "Potency": "inactive"}, {"smiles": "CCCCCCCCS(=O)C(C)Cc1ccc2c(c1)OCO2", "note": "(stereo not given)", "Potency": "inactive"}, {"smiles": "O=C(O)c1c(Cl)cccc1Cl", "Potency": "inactive"}, {"smiles": "CCCCCCOC(=O)c1ccc(O)cc1", "Potency": "inactive"}, {"smiles": "CC(C)CCCCCCCCCCCCCCC(=O)O", "Potency": "inactive"}, {"smiles": "O=C1c2c(O)ccc(Nc3ccc(CCO)cc3)c2C(=O)c2c([N+](=O)[O-])ccc(O)c21", "Potency": "inactive"}, {"smiles": "O=C(O)c1ccc(Cl)c(Cl)c1", "Potency": "inactive"}, {"smiles": "Nc1c(Cl)cc(Cl)cc1Cl", "Potency": "inactive"}, {"smiles": "Cc1onc(-c2c(Cl)cccc2Cl)c1C(=O)N[C@@H]1C(=O)N2[C@@H]1SC(C)(C)[C@@H]2C(=O)O", "Potency": "inactive"}, {"smiles": "Clc1ccc2n[nH]nc2c1", "Potency": "inactive"}, {"smiles": "N#CSc1ccc(N)c([N+](=O)[O-])c1", "Potency": "inactive"}, {"smiles": "O=C(c1ccc(O)cc1O)c1ccc(O)cc1O", "Potency": "inactive"}, {"smiles": "O=C1C=CC(=O)N1", "Potency": "inactive"}, {"smiles": "OCCN1CCN(CC/C=C2/c3ccccc3Sc3ccc(C(F)(F)F)cc32)CC1", "Potency": "inactive"}]}]}
